Results from the supplement of paper PMC10498489.
The whole screen tested about 2,300 compounds, of which about 330 (14%) showed activity. Not all results are given here. Unmarked numbers belong to inactive results.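 The calls were made as follows: active = median modified Z-score above 1.96; inactive = 1.96 or below.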

tested on: HepG2 Srxn1-GFP reporter cells (+30 nM CDDO-Me); experiment: Srxn1-GFP intensity median modified Z-score relative to plate median; higher = stronger NRF2 / oxidative stress reporter activation, active = hit call of the paper; settings: 10 µM; exposure time: 24h
Summary of the method: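 Per-cell cytoplasmic GFP was measured on confocal images of formaldehyde-fixed, Hoechst-stained HepG2 Srxn1-GFP BAC reporter cells, excluding images with fewer than 100 cells. Before this, the cells (20,000 per well, 96-well plates) were co-exposed for 24 h to compound at 10 μM and an NRF2 activator at 30 nM with ≤0.1% DMSO, in three replicate plates. Each value is the median over replicates of the per-plate modified Z-score of GFP intensity. That score was scaled with 1.4826 × median absolute deviation.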

SMILES | Srxn1-GFP intensity median modified Z-score
CCN(C)C(=O)Oc1cccc([C@H](C)N(C)C)c1 [euspeclibcmpd2067] | -0.306
COC[C@]12CN(C=O)C3[C@@H]4[C@H](OC)C1[C@]3(C1CC3(O)C(OC)C(O)[C@]4(OC(C)=O)C1C3OC(=O)c1ccccc1)[C@@H](OC)C[C@H]2O (some centres not stated) [euspeclibcmpd1413] | -0.00565
COc1cc2c(cc1O)CC1c3c(cc(O)c(OC)c3-2)CCN1C (configuration not stated) [euspeclibcmpd1326] | -0.347
COc1cc2c3cc1Oc1c(OC)c(OC)cc4c1[C@@H](Cc1cccc(c1)Oc1ccc(c(O)c1)C[C@@H]3N(C)CC2)N(C)CC4 [euspeclibcmpd1812] | 2.31 (active)
COc1ccc2c(c1O)-c1c(OC)c(OC)cc3c1[C@H](C2)N(C)CC3 [euspeclibcmpd1537] | -0.343
O=C(NC(O)C(Cl)(Cl)Cl)NC(O)C(Cl)(Cl)Cl (configuration not stated) [euspeclibcmpd2304] | 0.189
c1ccc2nc(N3CCNCC3)ccc2c1 [euspeclibcmpd578] | -0.285
C[C@@H]1CC(Cl)CCC1C(=O)OC(C)(C)C (some centres not stated) [euspeclibcmpd1756] | -0.159
CNC(C)(C)Cc1ccccc1 [euspeclibcmpd691] | 0.194
CN1CCc2cc3c(cc2[C@H]1C1OC(=O)c2c1ccc1c2OCO1)OCO3 (some centres not stated) [euspeclibcmpd1552] | -0.0938
C[N+]1(C)CCc2cc3c(cc2[C@H]1C1OC(=O)c2c1ccc1c2OCO1)OCO3 (some centres not stated) [euspeclibcmpd1466] | 2.41 (active)
C#CCN(C)C(C)Cc1ccccc1 (configuration not stated) [euspeclibcmpd993] | -0.386
CCC1(CO)C(=O)NC(=O)NC1=O | 1.07
COc1cc2occc2c2oc(=O)ccc12 [euspeclibcmpd1717] | -0.121
O=C(O)Cc1ccccc1 [euspeclibcmpd2440] | -0.295
NCC(=O)c1ccccc1 [euspeclibcmpd1673] | 3.04 (active)
NCCc1ccccc1 [euspeclibcmpd2078] | 0.0184
C[N+]1([O-])C2CCC1CC(OC(=O)C(CO)c1ccccc1)C2 (configuration not stated) [euspeclibcmpd2322] | -0.247
C=CCC1(C(C)CCC)C(=O)NC(=S)NC1=O (configuration not stated) [euspeclibcmpd2148] | -0.0652
O=P1(NCCBr)OCCCN1CCCl (configuration not stated) | 0.805
CNCC(O)c1ccc(O)cc1 (configuration not stated) [euspeclibcmpd1199] | 0.983
COC(=O)C1=CO[C@@H](C)C2CN3CC[C@]4(C(=O)Nc5ccccc54)C3C[C@H]12 (some centres not stated) [euspeclibcmpd2321] | -0.26
